Source: PubChem BioAssay (several laboratories)
An excerpt weighted towards active compounds, which were near 3.3% of everything screened.
Calb FLC – C. albicans growth inhibition with fluconazole, primary screen, CaCi-2 strain, Alamar Blue fluorescence | C. albicans CaCi-2 (fluconazole-resistant clinical isolate) + fluconazole, 48 h | growth inhibition, % (no concentration beside the values) | actives 0.57% (n = 300,000) | AID 1979, 2009;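 active = growth inhibition above about 58% in most replicates, limit read from the data, passing the limit was not always enough; inconclusive = exactly half the replicates above a set limit; inactive = most replicates below a set limit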;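 note: all wells also contain fluconazole at 8 µg/ml as a sub-toxic cotreatment; 0% = median of DMSO wells and 100% = median of geldanamycin control wells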
PHOSPHO1 inh – PubChem AID 1565; recombinant PHOSPHO1, absorbance phosphatase assay; inhibition, % at 13.3 µM; actives 1.1% (n = 290,000); Phosphoethanolamine/phosphocholine phosphatase (Homo sapiens), Q8TCT1; in the data active = inhibition above about 60%
Cardio protect – cardioprotection against H2O2-induced cell death, primary screen, uHTS, H9c2 cells, ATPLite luminescence. H9c2 cardiomyocytes, H2O2 injury protection, 2 h. protection from H2O2 cell death, % at 20 µM. actives 0.63% (n = 360,000);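 active = compounds giving at least 50% protection of heart cells from peroxide-induced death in the single-dose screen, raw or plate-pattern-corrected value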;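 note: 0% = DMSO wells with peroxide and 100% = DMSO wells without peroxide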
Cl transport mod – KCC2 cotransporter modulators, thallium flux, primary screen, cell-based, HEK293 KCC2, FluoZin-2 fluorescence, MLSMR; Solute carrier family 12 member 5 (Homo sapiens), Q9H2X9; KCC2 cells, thallium flux FluoZin-2 fluorescence; B-score of Tl+ flux slope (higher = more flux/activation; lower = inhibition) at 10 µM; actives 2.2% (n = 190,000);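 active = thallium flux slope and its plate-corrected score both differing from the plate sample mean at a set confidence after two filtering rounds, in either direction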;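 note: slope of fluorescence scaled to starting intensity during 10 to 20 s after thallium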
Target sequence (Q9H2X9 whole entry, looked up): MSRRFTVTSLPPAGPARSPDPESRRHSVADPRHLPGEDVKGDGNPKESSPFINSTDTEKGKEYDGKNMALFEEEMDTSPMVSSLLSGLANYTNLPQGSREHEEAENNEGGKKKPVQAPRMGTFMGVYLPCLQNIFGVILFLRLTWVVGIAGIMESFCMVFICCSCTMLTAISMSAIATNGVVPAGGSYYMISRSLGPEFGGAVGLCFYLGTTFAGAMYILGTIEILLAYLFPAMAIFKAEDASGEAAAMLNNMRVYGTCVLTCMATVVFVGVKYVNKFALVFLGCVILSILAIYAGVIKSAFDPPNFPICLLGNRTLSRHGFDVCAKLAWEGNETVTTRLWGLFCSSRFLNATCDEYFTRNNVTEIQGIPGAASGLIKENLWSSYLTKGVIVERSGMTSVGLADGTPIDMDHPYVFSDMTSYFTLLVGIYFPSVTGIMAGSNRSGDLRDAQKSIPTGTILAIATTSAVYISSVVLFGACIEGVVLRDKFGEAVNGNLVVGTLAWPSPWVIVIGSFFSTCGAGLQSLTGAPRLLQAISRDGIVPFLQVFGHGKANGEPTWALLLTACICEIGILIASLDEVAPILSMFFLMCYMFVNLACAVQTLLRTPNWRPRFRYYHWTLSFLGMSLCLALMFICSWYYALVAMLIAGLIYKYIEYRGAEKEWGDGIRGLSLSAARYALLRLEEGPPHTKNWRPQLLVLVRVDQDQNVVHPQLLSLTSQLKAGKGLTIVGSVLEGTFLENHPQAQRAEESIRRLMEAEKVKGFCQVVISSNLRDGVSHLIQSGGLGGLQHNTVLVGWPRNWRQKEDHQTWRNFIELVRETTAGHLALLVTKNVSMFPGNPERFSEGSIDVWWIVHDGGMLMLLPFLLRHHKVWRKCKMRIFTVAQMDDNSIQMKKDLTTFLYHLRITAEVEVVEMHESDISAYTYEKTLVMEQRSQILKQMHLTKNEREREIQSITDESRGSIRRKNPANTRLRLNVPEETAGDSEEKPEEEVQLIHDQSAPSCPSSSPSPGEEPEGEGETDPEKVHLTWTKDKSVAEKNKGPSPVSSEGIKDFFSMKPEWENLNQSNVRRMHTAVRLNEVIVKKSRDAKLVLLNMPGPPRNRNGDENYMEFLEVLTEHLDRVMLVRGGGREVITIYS
Efflux pump inh – inhibitors of Candida efflux pumps in yeast, primary screen, S. cerevisiae, Nile Red, multiplex; inhibition, % at 10 µM; S. cerevisiae Candida pump triplex; actives 0.44% (n = 330,000); AID 485275, 2010;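 active = plate passing quality check with inhibition over a set limit, or well fluorescence over plate mean plus 4 SD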;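 note: Nile Red retained in pooled yeast measured as flow cytometry median fluorescence; 0% = buffer negative control and 100% = Enniatin B positive control; higher means more Nile Red kept so more efflux inhibition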
KCC2 secondary – KCC2 modulators in sodium-free buffer, confirmation, cell-based, HEK293 KCC2, thallium flux, secondary assay | FluoZin2 fluorescence; hits give high values | actives 15% (n = 3,700) | normalised thallium flux (F/F0 slope) at 10 µM | shares compounds with Cl transport mod;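 active = thallium flux slope above the same plate's solvent-only control mean plus 3 SD; inconclusive = the two replicate wells disagree; inactive = no significant difference from solvent-only control wells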
KCC2 bumet counter – thallium flux persisting under bumetanide in KCC2 cells, confirmation, counter-screen for KCC2 modulator project, cell-based, HEK293 KCC2, FluoZin2, secondary assay 3; HEK293-KCC2 + bumetanide/ouabain; hits give high values; normalized thallium flux at 10 µM; AID 1714, 2009; actives 49% (n = 3,700); shares compounds with Cl transport mod;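 active = thallium entry rate above the same plate's blocked-transporter control wells by more than 3 SD; inconclusive = the two repeat wells disagree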;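 note: raw slope of fluorescence over initial fluorescence between 10 and 20 s after thallium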
KCC2 sec2 – KCC2 modulators without ouabain present, confirmation, cell-based, HEK293 KCC2, thallium flux, FluoZin2, secondary assay 2; shares compounds with Cl transport mod; thallium flux FluoZin2 fluorescence; actives lie on both sides; F/F0 rise rate, 10–20 s post-thallium; normalized thallium flux at 10 µM; actives 23% (n = 3,700); AID 1715, 2009;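 active = thallium flux slope more than 3 SD above or below the plate's solvent-only control mean, mostly below; inconclusive = the two repeat wells disagreed; inactive = no significant shift from solvent-only controls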;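 note: raw slope with 0.1% DMSO as baseline and bumetanide as block control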
HEK293 Tl flux – thallium flux modulation in parental HEK cells, confirmation, counter-screen for KCC2 modulator project, cell-based, counterscreen 1; shares compounds with Cl transport mod; thallium flux rate (normalised fluorescence) at 10 µM; actives 46% (n = 3,700); HEK293 parental cells, thallium flux FluoZin2, ouabain; baseline-ratio fluorescence slope, 10–20 s after thallium;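 active = thallium flux rate significantly above the same plate's solvent-only control wells, beyond their mean plus 3 SD; inconclusive = the two replicate wells gave conflicting results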
KCC2 ouabain – KCC2 inhibitors and activators, ouabain retest, confirmation, HEK-KCC2 cells; shares compounds with Cl transport mod; HEK293-KCC2, thallium flux FluoZin2 fluorescence; bidirectional: low = inhibitor, high = activator; raw Tl+ flux slope (below DMSO = inhibition, above = activation) at 10 µM; actives 48% (n = 3,700); AID 1717, 2009;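 active = thallium flux slope beyond 3 SD from same-plate DMSO control mean in most replicates, usually higher, sometimes lower; inconclusive = repeat tests gave conflicting results; inactive = no significant difference from controls in most replicates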;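 note: slope of initial-normalized fluorescence between seconds 10 and 20 after thallium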
HEK293 Tl flux2 – native HEK Tl+ uptake effects, second counter-screen – HEK cells, counterscreen 2, counter-screen for KCC2 modulator project, confirmation; HEK293 parental, thallium flux FluoZin-2 fluorescence slope; AID 1718, 2009; shares compounds with Cl transport mod; thallium flux slope at 10 µM; actives 33% (n = 3,700);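 active = thallium flux slope above the same plate's solvent-control mean plus 3 SD in both duplicate wells; inconclusive = duplicate wells that disagreed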;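 note: run without ouabain in cells lacking the KCC2 cotransporter; slope of fluorescence scaled to its starting value between 10 and 20 s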
* = called active by the depositor; ? = inconclusive; · = not tested or not shown.

SMILES | Calb FLC | PHOSPHO1 inh | Cardio protect | Cl transport mod | Efflux pump inh | KCC2 secondary | KCC2 bumet counter | KCC2 sec2 | HEK293 Tl flux | KCC2 ouabain | HEK293 Tl flux2
O=C(C1CCN(S(=O)(=O)c2cccc3nsnc23)CC1)N1CCc2ccccc21 | 56 | 48 | 3 | -3.6 | 0 | · | · | · | · | · | ·
O=S(=O)(NCCSc1ccccc1)c1ccc2c(c1)OCCO2 | -10 | -6 | -18 | · | 0 | ? | 0.0046 | 0.032 | 0.0063 | ? | 0.011
Cc1ccc(CNC(=O)CN(C)S(=O)(=O)c2ccc(F)cc2)cc1 | 0 | · | 1 | · | 0 | · | · | · | · | · | ·
CCN(C(=O)COc1ccc(N(C)S(=O)(=O)c2ccc(NC(C)=O)cc2)cc1)C1CCCCC1 | · | · | 2 | · | 0 | · | · | · | · | · | ·
Nn1c(SC/C=C/c2ccccc2)nnc1-c1ccco1 | 40 | -41 | 7 | -0.0018 | 0 | · | · | · | · | · | ·
COc1ccc([C@H]2CC(=O)C=C(c3cccc(OC(F)(F)F)c3)C2)cc1 | · | · | -8 | · | 0 | · | · | · | · | · | ·
C=CCN1C(=O)N(/C=C/C)c2cccc3cccc1c23 | -5 | -5 | 2 | 7.6* | 0 | 0.0057 | 0.0043 | 0.028 | 0.0057* | 0.018 | 0.009
O=C(O)c1ccc(CSc2nc3ccc(NC(=O)c4ccccc4C(=O)O)cc3s2)cc1 | 8 | 43 | 1 | 0.63 | 0 | · | · | · | · | · | ·
CCOc1ccccc1C1CC(c2cccs2)=NN1S(C)(=O)=O (centres undefined) | ? | 42 | -2 | 0.79 | 0 | · | · | · | · | · | ·
O=C(NN1C(=O)C2C3C=CC(C3)C2C1=O)c1ccccc1 (centres undefined) | -3 | 50 | -1 | · | 0 | · | · | · | · | · | ·
COc1ccccc1/C=C/C=C1N=C(/C=C/c2ccc(Cl)cc2)OC/1=O | -2 | 1 | -1 | 0.81 | 0 | · | · | · | · | · | ·
Cc1ccc(O)c(C2=NNC(c3ccc(Cl)cc3)C2)c1 (centres undefined) | 78* | 27 | -11 | 8.6* | 0 | 0.0094 | 0.016* | 0.033 | 0.013* | 0.027 | ?
Cc1ccc(-c2c[nH]c(=S)n2-c2ccccc2)cc1 | -34 | 45 | -5 | 7.3* | 0 | 0.012 | 0.023* | 0.037 | ? | ? | ?
Cc1ccc(C)c2c1[nH]c1ccccc12 | 8 | 2 | -2 | · | 0 | · | · | · | · | · | ·
CC(C)Cc1c2c([nH]c(=S)c1C#N)CCCC2 | 18 | 4 | 2 | 27* | 0 | 0.019* | 0.068* | 0.037 | 0.034* | 0.058* | 0.014*
O=C(O)CCn1c(-c2ccccc2)cc2ccccc21 | 11 | 16 | -3 | -6.4* | 0 | 0.0066 | 0.007 | 0.028 | 0.007 | 0.013* | 0.0096
C=CCn1c(Cc2cccs2)nnc1SC/C=C/c1ccccc1 | -10 | 22 | -6 | -4* | 0 | 0.0051 | ? | ? | 0.0053* | 0.014* | 0.0085*
O=C1NCC(COCc2ccco2)O1 (centres undefined) | -9 | -10 | -2 | -4.8* | 0 | 0.017 | 0.0049 | 0.027 | ? | 0.017 | 0.012
CC(C)c1ccc(S(=O)(=O)N2CCN(CC(=O)Nc3ccc(Cl)cc3F)CC2)cc1 | · | · | 2 | · | 0 | · | · | · | · | · | ·
COc1ccccc1NC(=O)C(=O)/C=C(\O)c1ccccc1 | 15 | 6 | 4 | 73* | 0 | ? | 0.088* | 0.062* | 0.052* | 0.064* | 0.041*
CC1(NC(=O)c2cc(Cl)nc3ccccc23)CCS(=O)(=O)C1 (centres undefined) | · | · | 2 | · | 0 | · | · | · | · | · | ·
CCc1noc(C)c1C(=O)Nc1cc(Cl)ccc1N1CCCC1 | 11 | · | -5 | · | 0 | · | · | · | · | · | ·
COc1ccccc1C1CCN(Cc2cccc3ccccc23)CC1 | 0 | 31 | -6 | · | 0 | · | · | · | · | · | ·
Cc1cc(Br)ccc1OCC(=O)NNC(=O)C(=O)Nc1ccccc1 | 89* | 33 | 5 | · | 0 | 0.022* | 0.093* | ? | 0.087* | 0.075* | 0.072*
COCCn1c(-c2ccccc2Cl)nc2c(c(=O)c3ccccc3n2C)c1=O | -1 | -9 | 7 | -4.8* | 0 | ? | 0.0047 | 0.021* | 0.0058* | 0.01* | 0.0089
SMILES | Calb FLC | PHOSPHO1 inh | Cardio protect | Cl transport mod | Efflux pump inh | KCC2 secondary | KCC2 bumet counter | KCC2 sec2 | HEK293 Tl flux | KCC2 ouabain | HEK293 Tl flux2
S=c1[nH]nc(Nc2ccccc2Cl)s1 | 3 | 68* | 0 | -5.3* | 0 | 0.0041* | 0.0094* | 0.022* | 0.012* | 0.012* | 0.014*
O=C(Cc1n[nH]c(=O)c2ccccc12)OCC(=O)c1ccccc1Cl | 2 | · | 5 | · | 0 | · | · | · | · | · | ·
FC(F)(F)c1cc(-c2ccco2)nc(NCc2cccnc2)n1 | 36 | 41 | -13 | · | 0 | 0.0075 | 0.0045 | 0.03 | 0.0065 | 0.018 | 0.0097
Cc1ccc(/C=N\Nc2nc3ccc(Cl)cc3[nH]2)o1 | 1 | 22 | -11 | 4.8* | 0 | 0.0071 | 0.0043 | 0.031 | ? | 0.019 | 0.012
CC1CCCCC12NC(=O)N(CC(=O)Nc1cccnc1)C2=O (centres undefined) | · | · | -1 | · | · | · | · | · | · | · | ·
CC(=O)c1cccc(-c2ccnc3c2CC(C(=O)Nc2ccccc2)O3)c1 (centres undefined) | · | · | -1 | · | · | · | · | · | · | · | ·
Cc1ccc(CC(C(=O)O)C(C)C(=O)Nc2ccc(F)cc2)cc1 (centres undefined) | -8 | 48 | -1 | · | 0 | · | · | · | · | · | ·
